These results are taken from PubChem BioAssay AID893 (National Center for Advancing Translational Sciences (NCATS), 2007).

Hit rate of the full screen: of about 75,000 compounds, about 5,700 (7.6%) were called active. Another 7% or so got no clear call; they are omitted. Only a selection was taken, and actives are over-represented in it overall. Values without a mark were called inactive. The call rests on the fitted dose curve; in most records, active means well fitted inhibition curve with a large enough effect; inconclusive means small, poorly fitted or top-dose-only effect; inactive means no such curve, though single readings can be large or run the other way.
On the % scale 0 is the no-effect control and ±100 the full control effect; potency means the concentration at half of the fitted maximal effect.

The target of this assay is 3-hydroxyacyl-CoA dehydrogenase type-2 (Homo sapiens) (UniProt Q99714). The experiment in a line: qHTS Assay for Inhibitors of HSD17B4, hydroxysteroid (17-beta) dehydrogenase 4.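 Further: the protocol describes HADH2 (HSD17B10) and not the HSD17B4 of the title; nearly all actives have a fitted effect of over 70% in size.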 As to conditions: recombinant HSD17B10, NADH fluorescence kinetic; series mostly up to 57.1 µM; activity change, negative = inhibition: at the top concentration. An excerpt:
Assay Overview: NIH Molecular Libraries Screening Centers Network [MLSCN] NIH Chemical Genomics Center [NCGC] Structural Genomics Consortium [SGC] Grant number: None HADH2: Hydroxyacyl-Coenzyme A dehydrogenase, type II, was supplied by researchers at the Structural Genomics Consortium, Oxford University lab (PI Udo Oppermann). The mitochondrial enzyme 17-hydroxysteroid dehydrogenase type 10 (HSD17-10) previously classified as type II hydroxyacyl-CoA dehydrogenase (HADH2) catalyzes the NAD+ dependent oxidation of a variety of substrates including acyl-CoAs, androgens and neurosteroids as well as bile acids(Shafqat N, Marschall HU, Filling C, et al. Biochemical Journal. 2003;376(Pt 1):49-60). […] The enzyme was produced by E.coli fermentation as His-tagged recombinant for the purpose of X-ray structure determination, and had been mass-spectrometry characterized. Inhibition of HADH2 activity was screened by utilizing beta-hydroxybutyryl coenzyme A as an electron donor and NAD+ as an electron acceptor/cofactor. An increase in the fluorescence intensity due to conversion of NAD+ to NADH was used to measure the enzyme activity.
Assay Protocol: Buffer: 100 mM Tris-HCl pH 9.0, containing 0.01 % Tween-20. Reagents/Controls: Buffer in columns 3 and 4 as negative control (no enzyme). Substrate/cofactor solution: 1 mM NAD+ and 90 uM beta-hydroxybutyryl coenzyme A (Sigma-Aldrich, St. Louis, MO) final concentrations dispensed throughout the plate. Enzyme: 20 nM HADH2 final concentration in columns 1, 2, 5-48. Column 1 is neutral (100% activity). Column 2 contained titration of apomorphine (Sigma-Aldrich, A 4393, PubChem CID 2215, top concentration 500 uM, then 1:2 dilution in duplicate) Assay Steps: Three uL of enzyme were dispensed to 1536-well Greiner black solid bottom plates. Compounds and controls (23 nL) were transferred via Kalypsys PinTool. The plates were incubated for 15 min at room temperature, and then 1 uL of substrate/cofactor solution was added to start the reaction. The plates were immediately transferred to and read every 30 seconds for 4 min on ViewLux High-throughput CCD imager (Perkin-Elmer) using 360 nm excitation and 450 nm emission fluorescence protocol. The fluorescence intensity difference between the last and the first time points was used to compute reaction progress.
(qHTS replaces the single test concentration by a dilution series.)
`O=C(c1cc2nc(-c3ccccc3)cc(-c3ccccc3)n2n1)N1CCC2(CC1)OCCO2`: the Potency is 31.6 µM (active).
As to `C[C@@]12CCC3C(CC[C@@H]4CC(O)CC[C@@]34C)C1CCC2O` (some centres undefined), the “activity change, negative = inhibition” value is 18.2%.
Turning to `CC(C)(C)[C@]1(O)C[C@@H]2OC(=O)C[C@@]23C(=O)O[C@@H]2OC(=O)[C@H](O)[C@]213`, the “activity change, negative = inhibition” value is -0.128%.
The same measure, in the same setting: the value for `Cc1cccc([C@H](C)c2cnc[nH]2)c1C` was 2.33%; that for `c1ccc(CN2CC[C@@]3(CCCNC3)C2)cc1` was -6.63%.
As to `c1ccc(N2CC[C@@]3(CCCNC3)C2)nc1`, the Potency is 31.6 µM (active).
On to `N#CCCCl`, for which the Potency result was “inactive”.
As for `CN1C2CC3CC1C(O3)C2O` (centres undefined), the “activity change, negative = inhibition” value is -2.94%.
Take `CCN1C[C@]2(COC)C(O)C[C@H](OC)[C@@]34C5C[C@]6(O)C(OC)C(O)[C@](OC(C)=O)(C5C6OC(=O)c5ccccc5)C(C(OC)C23)C14` (some centres undefined): the “activity change, negative = inhibition” value is -0.738%.
Turning to `CC(=O)OC1C2CCC3C1(CC(O)[C@@]1(O)[C@@H](CC(O)C1(C)C)[C@]3(C)O)C[C@@]2(C)O` (some centres undefined), the “activity change, negative = inhibition” value was 0.525%.
Still for that read-out and setting: the figure for `CC(C)(C)C(O)(CCc1ccc(Cl)cc1)Cn1cncn1` (centres undefined) is -7.7%.
`CCOC(=O)c1c(N)n(Cc2ccccc2)c2nc3ccccc3nc12`: the Potency was 15.8 µM (active).
As to `c1ccc(CCCCN2CCC(c3ccccc3)CC2)cc1`, the “activity change, negative = inhibition” value was 16.3%.
Still for that read-out and setting: the figure for `CN(C)C1C(=O)C(C(N)=O)=C(O)[C@@]2(O)C(=O)C3=C(O)c4c(O)cccc4[C@@](C)(O)C3C[C@@H]12` (some centres undefined) is -4.77%.
On to `CCOC(=O)c1c(-c2ccccc2)oc2ccc(OC(=O)N(C)C)cc12`, for which the Potency was 31.6 µM (active).
Still for that read-out and setting: the value for `COc1cc(C[C@H](C)N)c(OC)cc1I` was “inactive”.
Consider `C=CCSSCC=C`, for which the “activity change, negative = inhibition” value is -26.5%.
As to `O=C1C2(Cl)C3(Cl)C4(Cl)C(Cl)(Cl)C5(Cl)C3(Cl)C1(Cl)C5(Cl)C24Cl` (centres undefined), the Potency entry is “inactive”.
As to `NCC[Se][Se]CCN`, the Potency was 0.794 µM (active).
As for `CCCCN1C2CCC1CC(OC(c1ccc(F)cc1)c1ccc(F)cc1)C2` (centres undefined), the “activity change, negative = inhibition” value was 4.31%.
Same read-out and setting: the value for `C[C@@]12CC[C@H](O)C[C@@H]1CC[C@@H]1[C@@H]2CC[C@@]2(C)[C@@H](C3=CC(=O)OC3)[C@H](O)C[C@]12O` was 5.61% [at 11.4 µM]; that for `CCNC[C@H](O)c1cccc(O)c1` was 2.58% [at 25.6 µM].
Regarding `Cc1cccc(-n2c(C)nc3cc(C(=O)N4CCC5(CC4)OCCO5)ccc32)c1`, the “activity change, negative = inhibition” value was 1.46%.
On the same count and under the same terms, the figure for `CNC(C)[C@@H](O)c1ccccc1` (some centres undefined) is 1.74%.
On the same count and under the same terms, the figure for `CCCCC#N` is 5.1%; for `CCC(C)C(=O)O[C@@H]1C[C@@]2(C)C(c3ccoc3)OC(=O)CC23OC2(C)O[C@@]14[C@@]1(C)C(CC(=O)OC)C5(C)CC1(O)C(O)(C5OC(=O)C1(C)OC1C)C(OC(C)=O)[C@@]34O2` (some centres undefined) it is -2.26%; for `CC(C)(Cc1c[nH]c2ccc(Cl)cc12)NCCOc1ccccc1OCC1CC1` it is 3.59%.
The same measure, in the same setting: the figure for `C[C@H]1CC[C@@]2(NC1)O[C@@H]1C[C@H]3[C@@H]4CC=C5C[C@@H](O)CC[C@]5(C)[C@@H]4CC[C@]3(C)[C@@H]1[C@@H]2C` is -1.17% [at 25.6 µM].
As to `ClC(Cl)=C(Cl)C(Cl)=C(Cl)Cl`, the “activity change, negative = inhibition” value is -3.33%.
The same measure, in the same setting: the figure for `N[C@H](C(=O)O)c1cc(=O)[nH]o1` is 7.3%; for `c1csc(CN2CCCC3(CCNCC3)C2)n1` it is 5.71%; for `COC1CC(OC2CC[C@@]3(C=O)C4CC[C@]5(C)C(C6=CC(=O)OC6)CC[C@@]5(O)C4CC[C@]3(O)C2)OC(C)C1O` (some centres undefined) it is -1.56%.
With `CCN(CC)CCOC(=O)c1cc2cc(COC)ccc2o1`, the Potency is 25.1 µM (active).
For the compound `COc1cc2c(cc1OC)[C@@H]1C(=O)c3ccc(O)c(CC=C(C)C)c3OC1CO2` (some centres undefined), the “activity change, negative = inhibition” value is 4.75%.
The same measure, in the same setting: the figure for `CS(=N)(=O)CC[C@H](N)P(=O)(O)O` (some centres undefined) is -1.1% [at 11.4 µM]; for `CC(C)(c1ccc(OC[C@@H]2CO2)cc1)c1ccc(OC[C@H]2CO2)cc1` it is 12.8%; for `O=C(c1cc(-c2ccncc2)nc2ccccc12)N1CCC2(CC1)OCCO2` it is -5.09%.
Consider `Clc1ccccc1`, for which the “activity change, negative = inhibition” value was 6%.
On the same count and under the same terms, the figure for `CC(C)CC(C)Nc1ccc(Nc2ccccc2)cc1` (centres undefined) is 4.48%.
For the compound `CN1[C@@H]2CC[C@H]1CC(NC(=O)c1nn(C)c3ccccc13)C2` (some centres undefined), the Potency is 20 µM (active).
Regarding `CC[C@@H]1CN2CC[C@@H]1C[C@H]2[C@H](O)c1ccnc2ccc(OC)cc12`, the Potency was 25.1 µM (active).
For the compound `Cc1cccc2c3c(ccc12)C1=C(C(=O)C3=O)C(C)CO1` (centres undefined), the Potency was 20 µM (active).
For `CCN1C[C@@]2(COC)CC[C@H](OC)[C@]34[C@@H]1[C@]1(OCO[C@@]15C[C@@H](OC)C1C[C@H]3[C@H]5[C@@H]1OC)[C@H](O)[C@@H]24`, the “activity change, negative = inhibition” value is 1.24% [at 25.6 µM].
In the case of `O=C(NCC(c1cccnc1)N1CCN(c2ccccc2)CC1)Oc1ccccc1` (centres undefined), the “activity change, negative = inhibition” value was 10.2%.
Consider `Fc1ccc(C(OCCN2CCN(C/C=C\c3ccccc3)CC2)c2ccc(F)cc2)cc1`, for which the “activity change, negative = inhibition” value is -28.1%.
Consider `N[C@H](Cc1o[nH]c(=O)c1Cl)C(=O)O`, for which the “activity change, negative = inhibition” value is -8.9%.
On to `CC(=O)c1c(O)c(C)c(O)c(Cc2c(O)c3c(c(C(=O)/C=C\c4ccccc4)c2O)OC(C)(C)C=C3)c1O`, for which the Potency was 31.6 µM (active).
Turning to `N#Cc1c(Cl)c(Cl)c(Cl)c(C#N)c1Cl`, the “activity change, negative = inhibition” value is -6.99%.
Still for that read-out and setting: the figure for `CC1=CC(=O)C2=C(C)C[C@H](O)[C@H]3[C@H](C)C(=O)O[C@@H]3C12` (some centres undefined) is 5.49%; for `Cc1ccc(S(=O)(=O)O[C@H]2CN3CCC2CC3)cc1` it is 7.71% [at 11.4 µM].
Same read-out and setting: the value for `COc1ccc(C2Oc3c(I)c(OC)cc(OC)c3CC2O)cc1OC` (centres undefined) was 5.5%.
Still for that read-out and setting: the figure for `NC(=O)c1ccc(OC[C@H](O)CN2CC=C(c3ccc(F)cc3)CC2)cc1` is -5.72%.
With `CC[C@@](O)(C(=O)O)c1cc2n(c(=O)c1CO)Cc1cc3ccccc3nc1-2`, the Potency is 3.16 µM (active).
On to `C[C@H](CCC(=O)O)[C@H]1CC[C@@H]2[C@H]3CC[C@H]4C[C@H](O)CC[C@@]4(C)[C@@H]3CC[C@@]21C`, for which the activity change, negative = inhibition was -3.04% [at 11.4 µM].
